Reference: PubChem BioAssay (NCI)
The panel holds about 83,000 compounds, 20% with a hit somewhere; the sample as a whole holds those more often.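 Assay: single dose, 48 h. Readout: percent growth (0 = no net growth; negative = cell death). Active: <10.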 Active and inactive are the calls of the source.

Tests used:
Assay in all cases: NCI-60 one-dose screen, 48 h (100 = growth as untreated, 0 = no growth, -100 = all killed)
Settings in all cases: 10 µM unless noted
SK-MEL-2 melanoma = test system: SK-MEL-2 melanoma
EKVX NSCLC = test system: EKVX NSCLC
SN12C renal = test system: SN12C renal
UO-31 renal = test system: UO-31 renal
TK-10 renal = test system: TK-10 renal
ACHN renal = test system: ACHN renal
CAKI-1 renal = test system: CAKI-1 renal
A498 renal = test system: A498 renal
CCRF-CEM leukemia = test system: CCRF-CEM leukemia
MOLT-4 leukemia = test system: MOLT-4 leukemia

Measured: growth

CCCCCn1cnc2c(=S)nc[nH]c21
inactive: SK-MEL-2 melanoma 121% | EKVX NSCLC 108% | SN12C renal 117% | UO-31 renal 99.1% | TK-10 renal 116% | ACHN renal 109% | CAKI-1 renal 115% | A498 renal 107% | CCRF-CEM leukemia 97.1% | MOLT-4 leukemia 104%

Oc1ccccc1N=Cc1c(O)ccc2ccccc12
inactive: SK-MEL-2 melanoma 62.4% | EKVX NSCLC 63.2% | SN12C renal 65.3% | UO-31 renal 57% | TK-10 renal 119% | ACHN renal 59.3% | CAKI-1 renal 47.6% | A498 renal 64.8% | CCRF-CEM leukemia 32.5% | MOLT-4 leukemia 37.1%

O=c1ccc2cc3ccccc3cc2[nH]1
active: CCRF-CEM leukemia -72.7%
inactive: SK-MEL-2 melanoma 97.5% | EKVX NSCLC 28.1% | SN12C renal 94.4% | UO-31 renal 76.4% | TK-10 renal 119% | ACHN renal 108% | CAKI-1 renal 78.4% | A498 renal 97.9% | MOLT-4 leukemia 87.3%

C/C=C/C(N)=O
inactive: SK-MEL-2 melanoma 119% | EKVX NSCLC 95.9% | SN12C renal 106% | UO-31 renal 91.7% | TK-10 renal 105% | ACHN renal 96.8% | CAKI-1 renal 98% | A498 renal 108% | CCRF-CEM leukemia 35.6% | MOLT-4 leukemia 96.2%

C=C1CC[C@@H]2[C@](C)(COC(C)=O)[C@H](OC(C)=O)CC[C@@]2(C)[C@@H]1CC(NCc1ccc(F)cc1)C1=CCOC1=O (some centres not stated)
inactive: SK-MEL-2 melanoma 73.2% | EKVX NSCLC 50% | SN12C renal 46.2% | UO-31 renal 31.3% | TK-10 renal 66.6% | ACHN renal 50.9% | CAKI-1 renal 46% | A498 renal 51.7%
active: CCRF-CEM leukemia 9.18% | MOLT-4 leukemia -0.37%

COc1ccc(S(=O)(=O)NCCNc2nccc(-c3c(-c4cccc(N)c4)nc4sccn34)n2)cc1
inactive: SK-MEL-2 melanoma 108% | EKVX NSCLC 95.4% | SN12C renal 95.7% | UO-31 renal 83.2% | TK-10 renal 115% | ACHN renal 95.3% | CAKI-1 renal 93.8% | A498 renal 91.6% | CCRF-CEM leukemia 101% | MOLT-4 leukemia 99%

COc1cc2cc(COc3nccc(-c4ccc(Cl)cc4)n3)c(=O)[nH]c2cc1OC
inactive: SK-MEL-2 melanoma 96.7% | EKVX NSCLC 91% | SN12C renal 69.3% | UO-31 renal 67.2% | TK-10 renal 100% | ACHN renal 102% | CAKI-1 renal 86.5% | A498 renal 76.6% | MOLT-4 leukemia 42.1%
active: CCRF-CEM leukemia -20.5%

CC(C)[C@H]1COC(=O)N1[C@@H]1C(=O)N([C@@H](CCC(=O)N2CCN(C3CCCC3)CC2)C(=O)N[C@@H]2CCCc3ccccc32)[C@@H]1/C=C/c1cccc(Br)c1
inactive: EKVX NSCLC 48.2% | SN12C renal 38% | UO-31 renal 31% | TK-10 renal 30.9% | ACHN renal 48.9% | CAKI-1 renal 62.5% | CCRF-CEM leukemia 32.8% | MOLT-4 leukemia 17.9%
active: SK-MEL-2 melanoma -7.94% | A498 renal 0.642%

COc1cnc2c(c1)C(=O)c1c-2n(CCCN2CCNCC2)c(=O)c2cc([N+](=O)[O-])ccc12
inactive: SK-MEL-2 melanoma 77.8% | TK-10 renal 32.4% | A498 renal 16.9%
active: EKVX NSCLC -64.6% | SN12C renal -71.5% | UO-31 renal -79.3% | ACHN renal -88.4% | CAKI-1 renal -94.5% | CCRF-CEM leukemia -23% | MOLT-4 leukemia -4.73%

Nc1c(C(=O)Nc2cccc3c2OCCO3)sc2nc3c(cc12)CN(Cc1ccccc1)CC3
inactive: SK-MEL-2 melanoma 56.2% | EKVX NSCLC 83.3% | SN12C renal 87.2% | UO-31 renal 60.4% | TK-10 renal 96.8% | ACHN renal 77.2% | CAKI-1 renal 55.3% | A498 renal 37.9% | CCRF-CEM leukemia 36.3% | MOLT-4 leukemia 52.5%

CCOC(=O)c1c2c(n3ccc(NC(=O)CCN(CC)CC)cc13)C(=O)c1ncccc1C2=O
inactive: SK-MEL-2 melanoma 29.3% | EKVX NSCLC 71.3% | SN12C renal 27.6% | UO-31 renal 28.8% | TK-10 renal 36.5% | ACHN renal 16.1% | CAKI-1 renal 23% | A498 renal 46.9% | CCRF-CEM leukemia 52.9% | MOLT-4 leukemia 29.3%

O=C(CN1CCN(c2cc3c(cc2F)c(=O)c(C(=O)O)cn3C2CC2)CC1)Nc1cc(=O)[nH]c(=O)[nH]1
inactive: SK-MEL-2 melanoma 107% | EKVX NSCLC 92% | SN12C renal 97.7% | UO-31 renal 79.7% | TK-10 renal 100% | ACHN renal 100% | CAKI-1 renal 95.4% | A498 renal 100% | CCRF-CEM leukemia 109% | MOLT-4 leukemia 102%

CC(C)C1=C[C@@]23CC[C@@H]4[C@](C)(CCC[C@@]4(C)C(=O)OCC#CCN4CCCC4)[C@H]2C[C@@H]1[C@H]1C(=O)OC(=O)[C@H]13
inactive: SK-MEL-2 melanoma 97.1% | EKVX NSCLC 86.4% | SN12C renal 93.2% | UO-31 renal 78.3% | TK-10 renal 101% | ACHN renal 95.9% | CAKI-1 renal 83.6% | A498 renal 78.5% | CCRF-CEM leukemia 85.7% | MOLT-4 leukemia 93.9%

NC(=S)N/N=C/c1ccc(OCc2ccccc2)cc1
inactive: SK-MEL-2 melanoma 54.2% | EKVX NSCLC 74.8% | SN12C renal 70.6% | UO-31 renal 22.8% | TK-10 renal 60.2% | ACHN renal 67% | CAKI-1 renal 68.2% | A498 renal 71.5% | CCRF-CEM leukemia 39.1% | MOLT-4 leukemia 32.1%

COc1cc(-c2c3c(nc4c2c(C)nn4-c2ccccc2)-c2ccccc2C(=O)C3=O)cc(OC)c1OC
inactive: SK-MEL-2 melanoma 72.3% | EKVX NSCLC 98.3% | SN12C renal 90.5% | UO-31 renal 73.1% | ACHN renal 82.3% | CAKI-1 renal 74.4% | A498 renal 83.7% | CCRF-CEM leukemia 54.4% | MOLT-4 leukemia 52.5%

O=C(Nc1ccc(Oc2ccc(F)cc2)c(Cl)c1)c1cccnc1
inactive: SK-MEL-2 melanoma 91.3% | EKVX NSCLC 81.9% | SN12C renal 95.8% | UO-31 renal 80.9% | TK-10 renal 97.7% | ACHN renal 99.5% | CAKI-1 renal 86.9% | A498 renal 70.8% | CCRF-CEM leukemia 101% | MOLT-4 leukemia 105%

CC(=O)CC(C)(C)c1ccc(Cl)cc1
inactive: SK-MEL-2 melanoma 108% | EKVX NSCLC 101% | SN12C renal 97.7% | UO-31 renal 85.5% | ACHN renal 102% | CAKI-1 renal 90.2% | A498 renal 108% | CCRF-CEM leukemia 101% | MOLT-4 leukemia 100%

CCC(c1ccccc1)C(CC)c1ccc(O)c(O)c1 (configuration not stated)
inactive: SK-MEL-2 melanoma 94.3% | EKVX NSCLC 107% | SN12C renal 91.9% | UO-31 renal 74.2% | TK-10 renal 106% | ACHN renal 95.9% | CAKI-1 renal 101% | A498 renal 110% | MOLT-4 leukemia 73.8%

CCN(CC)Cc1cc(Nc2c3ccccc3nc3cc(Cl)ccc23)ccc1O
active: SK-MEL-2 melanoma -74.2% | EKVX NSCLC -55.1% | SN12C renal -36.9% | UO-31 renal -72.9% | ACHN renal -97.3% | CAKI-1 renal -75% | A498 renal -61.4% | CCRF-CEM leukemia -11.9% | MOLT-4 leukemia -28.9%

COc1ccccc1/C=C(/C(=O)c1ccccc1)c1ccccc1
inactive: SK-MEL-2 melanoma 94.5% | EKVX NSCLC 109% | SN12C renal 102% | UO-31 renal 75.4% | ACHN renal 99.8% | CAKI-1 renal 92.8% | A498 renal 111% | CCRF-CEM leukemia 104% | MOLT-4 leukemia 75.1%

O=C(COc1cccc(/C=C2/Oc3ccccc3C2=O)c1)Nc1nccs1
inactive: EKVX NSCLC 74.7% | SN12C renal 70.3% | TK-10 renal 83.7% | ACHN renal 112% | CAKI-1 renal 37% | A498 renal 93.9% | MOLT-4 leukemia 28.4%
active: SK-MEL-2 melanoma -32.2% | UO-31 renal -53.2%

CN(C)c1ccc(/C=C(\C#N)c2nc3ccccc3s2)cc1
inactive: SK-MEL-2 melanoma 106% | EKVX NSCLC 89.5% | SN12C renal 104% | UO-31 renal 90.7% | ACHN renal 101% | CAKI-1 renal 89.2% | A498 renal 112% | CCRF-CEM leukemia 81.8% | MOLT-4 leukemia 96.4%

COc1ccc(C2c3ccc4ccccc4c3Oc3ncnc(N)c32)cc1 (configuration not stated)
inactive: SK-MEL-2 melanoma 71.9% | EKVX NSCLC 45.9% | SN12C renal 96% | UO-31 renal 55.9% | ACHN renal 81.3% | CAKI-1 renal 50% | A498 renal 75.2% | CCRF-CEM leukemia 89.2% | MOLT-4 leukemia 83.4%

O=c1c2c3c(sc2n2c(CCl)nnc2n1Cc1ccccc1)CCCC3
active: SK-MEL-2 melanoma -83.1% | EKVX NSCLC -35.4% | SN12C renal -82.8% | UO-31 renal -83.2% | TK-10 renal -93.6% | ACHN renal -100% | CAKI-1 renal -100% | MOLT-4 leukemia -18.4%
inactive: A498 renal 92.5%

CCCCCCCCCCCCCC1=NCCN1CCO
active: CCRF-CEM leukemia 7.19% | MOLT-4 leukemia -1.68%
inactive: SK-MEL-2 melanoma 114% | EKVX NSCLC 112% | SN12C renal 69.2% | UO-31 renal 54.5% | ACHN renal 78.1% | CAKI-1 renal 90.7% | A498 renal 108%

C/C(=C(/c1ccc(O)cc1)c1ccc(OCCN2CCCC2)cc1)c1ccccc1
inactive: SK-MEL-2 melanoma 63.1% | EKVX NSCLC 62.5% | SN12C renal 72.4% | UO-31 renal 55.3% | ACHN renal 68.5% | CAKI-1 renal 65.1% | A498 renal 80.5% | CCRF-CEM leukemia 60.7%
active: MOLT-4 leukemia -1.64%

C=C1CCC2C3(C)COC(c4ccc(OC)cc4Br)OC3CCC2(C)C1/C=C/C1=CCOC1=O (configuration not stated)
inactive: SK-MEL-2 melanoma 81.2% | EKVX NSCLC 44.2% | SN12C renal 79.8% | UO-31 renal 54.2% | TK-10 renal 83.9% | ACHN renal 81.1% | CAKI-1 renal 74.3% | A498 renal 72.2% | MOLT-4 leukemia 55.7%

CCN(CC)C12CCCCC1(C)C(C#N)(C#N)C(C#N)=C(N)O2 (configuration not stated)
inactive: SK-MEL-2 melanoma 112% | EKVX NSCLC 89.3% | SN12C renal 97.5% | UO-31 renal 82.7% | TK-10 renal 93.2% | ACHN renal 106% | CAKI-1 renal 91.8% | A498 renal 122% | MOLT-4 leukemia 108%
